Screening data: PubChem BioAssay, The Scripps Research Institute Molecular Screening Center
MOR-DOR inv ag: inverse agonists of MOR-DOR heterodimerization, primary screen, cell-based, luminescence; Mu-type opioid receptor (Homo sapiens) + Delta-type opioid receptor (Homo sapiens), …; cell-based MOR-DOR heterodimer luminescence, inverse agonism; inhibition, % at 9.3 µM; hit rate 0.21% among 340,000; AID 504357, 2011; in the data active means inhibition above about 22%, passing the limit was not always enough
MOR-DOR ag: agonists of OPRM1-OPRD1 heterodimerization, primary screen, cell-based, luminescence; cells; activation, % at 9.3 µM; hit rate 0.3% among 340,000; AID 504326, 2011
HTR5A inv ctr: HTR5A inverse agonists in luminescence cell assay, primary screen, counter-screen for OPRM1-OPRD1 heterodimer inverse agonist project, full-deck HTS. 5-hydroxytryptamine receptor 5A (Homo sapiens), P47898. HTR5A cell line, inverse agonism. inhibition, % at 9.3 µM. hit rate 0.083% among 340,000. AID 504634, 2011; in the data active means inhibition mostly above about 23%, no sharp cut-off; inactive means mostly below about 18%
HTR2A ag: mouse Htr2a agonists via beta-arrestin recruitment, primary screen, cell-based, luminescence. hit rate 0.66% among 360,000. AID 624169, 2012. activation, % at 7.6 µM. 5-hydroxytryptamine receptor 2A (Mus musculus), P35363. CHO-K1 mHTR2A beta-arrestin complementation; percent of 30 µM serotonin response;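 active means activation above a run cutoff, the mean activation of all tested compounds plus 3 SD, cut at about 14% in these data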
Target sequence (P35363 whole entry, looked up): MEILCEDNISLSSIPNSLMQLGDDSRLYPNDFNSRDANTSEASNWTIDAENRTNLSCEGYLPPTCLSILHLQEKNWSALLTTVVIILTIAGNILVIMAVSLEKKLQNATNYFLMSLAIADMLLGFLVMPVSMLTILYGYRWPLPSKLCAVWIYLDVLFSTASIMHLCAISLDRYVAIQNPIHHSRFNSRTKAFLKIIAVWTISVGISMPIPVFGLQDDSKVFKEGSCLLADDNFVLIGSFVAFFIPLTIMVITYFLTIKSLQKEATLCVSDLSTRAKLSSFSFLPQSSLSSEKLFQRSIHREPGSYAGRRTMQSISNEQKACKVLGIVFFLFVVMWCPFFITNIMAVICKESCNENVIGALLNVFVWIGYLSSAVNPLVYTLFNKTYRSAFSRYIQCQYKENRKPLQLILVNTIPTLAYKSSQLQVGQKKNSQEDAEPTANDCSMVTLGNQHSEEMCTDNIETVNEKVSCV
HTR5A ag ctr: HTR5A agonists in luminescence cell assay, primary screen, counter-screen for OPRM1-OPRD1 heterodimer agonist project, full-deck HTS; cell-based; activation, % at 9.3 µM; hit rate 0.61% among 340,000; AID 504692, 2011; in the data active means activation mostly above about 9.5%, no sharp cut-off; inactive means mostly below about 7.6%
MOR-DOR ag conf: agonists of MOR-DOR heterodimerization, confirmation, cell-based, luminescence. activation, % at 9.3 µM. hit rate 45% among 830. AID 504904, 2011. shares compounds with MOR-DOR ag. cells, luminescence complementation
HTR5A ag counter: HTR5A agonists in cells, counter-screen for OPRM1-OPRD1 heterodimer agonist project, cell-based, luminescence | shares compounds with MOR-DOR ag | HTR5A agonist counterscreen | activation, % at 9.3 µM | hit rate 8% among 830; in the data active means activation above about 17%
A number is an active result; . = inactive; / = no result given. Compounds with a hit are over-represented: about 1.6% of the library has one in this group of screens. Unless noted, no stated cut-off is given here; in the data, active means activation above about 18%; inactive means the rest.

SMILES | MOR-DOR inv ag | MOR-DOR ag | HTR5A inv ctr | HTR2A ag | HTR5A ag ctr | others
CC(C)C[C@@H]1COc2cccc(N3CCN(C)CC3)c2S(=O)(=O)N1 | / | / | / | . | /
O=c1c2ccccc2nc(/C=C/c2ccc(O)cc2)n1-c1ccccc1O | . | . | . | . | .
CCCCn1c(NC(=O)c2ccc(Br)o2)c(C(=O)OCC)c2nc3ccccc3nc21 | 55 | . | . | . | .
CCCCNC(=S)N1CCn2cccc2C1c1cccnc1 (stereo not given) | . | . | . | . | .
CNC(=S)N1CCn2cccc2C1c1cccnc1 (stereo not given) | . | . | . | . | 10
CC1OC(OC2C(O)CC(OC3C(O)CC(OC4CCC5(C)C(CCC6C5CCC5(C)C(C7=CC(=O)OC7)C(O)CC65O)C4)OC3C)OC2C)CC(O)C1O (stereo not given) | . | 62 | . | . | 19
CCC(c1nnnn1C1CCCC1)N1CCC2(CC1)C(=O)NCN2c1ccccc1 (stereo not given) | / | / | / | . | /
Cc1cc(C=C2C(=O)NC(=S)NC2=O)c(C)n1-c1ccc2c(c1)OCO2 | . | . | . | 16 | .
Cc1cc(C(=O)OC(C)C(=O)Nc2ccccc2)c(C)n1C1CC1 (stereo not given) | / | / | / | . | /
C=CCCC[C@@H]1OC(=O)CNC(=O)C([C@@H](C)CC)NC(=O)[C@@H]2CCCN2C(=O)C([C@@H](C)CC)OC(=O)[C@H](Cc2ccccc2)N(C)C(=O)[C@H](C(C)C)NC(=O)C1(C)C (stereo not given in full) | / | / | / | . | /
O=c1[nH]c2ccccc2n1C1CCN(C(CCc2ccccc2)c2nnnn2C2CCCC2)CC1 (stereo not given) | / | / | / | . | /
CC[C@H]1c2ccccc2[C@@H]2CC[C@H]1N2c1ccccc1 | / | / | / | . | /
CC12CC[C@H]3[C@@H](CCC4(O)C[C@H](O)CCC34/C=N/NC(=O)c3ccccc3Cl)C1(O)CCC2C1=CC(=O)OC1 (stereo not given in full) | . | . | . | . | .
O=c1c2ccccc2nc(/C=C/c2ccccc2)n1-c1ccccc1O | . | 58 | . | . | .
O=C(c1cn(Cc2ccccc2)c2ccccc12)C1CC1 | . | . | . | . | 11
Cc1ccccc1-c1ccc2c(c1)C1c3c(-c4ccccc4)nnn3-c3ccccc3C(=O)N1CC2 (stereo not given) | / | / | / | . | /
CC(C)CC12CN3CCN(CC(C3)/C1=N/O)C2 | . | . | . | . | .
Cn1ncnc2c(=O)n(C)c(=O)nc1-2 | . | 31 | . | . | 20
C[C@H]1O[C@@H](OC2CC[C@]3(C=O)[C@H]4CC[C@]5(C)[C@@H](C6=CC(=O)OC6)CC[C@]5(O)[C@@H]4CC[C@]3(O)C2)CC2OC(C)(C)OC21 (stereo not given in full) | . | 73 | . | . | 33 | MOR-DOR ag conf=.;HTR5A ag counter=.
CC(C)C12CN3CCN(CC(C3)/C1=N\O)C2 | . | . | . | . | 12
COc1ccc2c(c1)NP(=S)(Oc1ccccc1)N2 (stereo not given) | . | . | . | . | 9.4
C[C@]12CC[C@H]3[C@@H](CC[C@]4(O)C[C@@H](O)CC[C@]34C=O)[C@@]1(O)CC[C@@H]2C1=CC(=O)OC1 | . | 70 | . | . | . | MOR-DOR ag conf=.;HTR5A ag counter=.
CCCCN=C[C@]12CCC(O)CC1(O)CCC1[C@@H]2CC[C@]2(C)[C@H](C3C=CC(=O)O3)CCC12O (stereo not given in full) | . | 71 | . | . | 31 | MOR-DOR ag conf=36;HTR5A ag counter=27
CC12CCC3C(CCC4(O)CC(O)CCC34C=O)C1(O)CCC2C1=CC(=O)OC1 (stereo not given) | . | 79 | . | . | 29 | MOR-DOR ag conf=41;HTR5A ag counter=24
O=[N+]([O-])c1ccc(N2CCNCC2)cc1N1CCCCC1 | . | . | . | . | .
SMILES | MOR-DOR inv ag | MOR-DOR ag | HTR5A inv ctr | HTR2A ag | HTR5A ag ctr | others
Cc1cc(Br)cn2c(CC(=O)N3CCCCC3)c(-c3ccc(F)cc3)nc12 | / | / | / | . | /
CCCCn1c(N)c(C(=O)NCCN2CCOCC2)c2nc3ccccc3nc21 | . | . | . | . | .
O=[N+]([O-])c1cccnc1N1CCCNCC1 | . | . | . | 32 | .
CC(=O)O[C@H]1CC[C@@]2(C)C(=CC(=O)C3C2CC[C@@]2(C)C3C[C@H](OC(C)=O)[C@@H]2OC(C)=O)C1 (stereo not given in full) | . | . | . | . | 9.0
COC1CCC(OC2CC(C3(C)CCC4(CC(O)C(C)C(C(C)/C=C(\C)C(=O)C(C)CC(C)C(=O)O)O4)O3)OC3(OC(C4OC(O)(CO)C(C)CC4C)CC3C)C2C)OC1C (stereo not given) | . | 19 | . | . | .
O=[N+]([O-])c1ccc(N2CCOCC2)c2c1no[n+]2[O-] | / | / | / | . | /
COc1ccc(CCn2c(O)c(/C=N/N3CCOCC3)c(=O)[nH]c2=O)cc1OC | / | / | / | . | /
CCOC(=O)[C@]12Cc3cc(Cl)ccc3[C@H]1N(C1CCCCC1)C(=O)c1ccccc12 | / | / | / | . | /
CC1C(=O)CC2(C(C)C)CC12 (stereo not given) | / | / | / | . | /
CCC(C)c1cnc(CC(C)C)c(=O)n1O (stereo not given) | / | / | / | . | /
COc1ccc(CCn2c(O)c(C=NCCN3CCCCC3)c(=O)[nH]c2=O)cc1OC | . | 79 | . | . | . | MOR-DOR ag conf=.;HTR5A ag counter=.
CC(C)CN1Cc2cc(-c3cccc(F)c3)ccc2-n2nncc2C1 | / | / | / | . | /
CC[C@H](C)C1OC(=O)[C@@H](C)[C@@H](CC)NC(=O)[C@H](C)N(C)C(=O)C(C)(C)C(=O)C(C)NC(=O)[C@H](Cc2ccc(OC)cc2)N(C)C(=O)[C@H](C(C)C)N(C)C(=O)CNC(=O)[C@H](CC(C)C)N(C)C(=O)CNC1=O (stereo not given in full) | / | / | / | 21 | /
C[C@]12CCC3C(CCC4=CC(O)CC[C@@]43/C=N/O)C1(O)CCC2C1=CC(=O)OC1 (stereo not given in full) | . | 69 | . | . | 29 | MOR-DOR ag conf=38;HTR5A ag counter=22
O=C1c2cccc(N3CCNCC3)c2C2CCCCN12 (stereo not given) | / | / | / | . | /
CC12CCC3C(CCC4(O)CC(O)CCC34C=NO)C1(O)CCC2C1=COC(=O)C1 (stereo not given) | . | 77 | . | . | 31 | MOR-DOR ag conf=.;HTR5A ag counter=.
